Laboratory results taken from PubChem BioAssay (Tox21).
Results filed as inconclusive are left out. Entries that show only a call come without a potency. The source made the active and inactive calls. Calls follow the shape of the dose curve; as a rule, active = well fitted cell-killing curve with a large enough effect in the repeat runs; inconclusive = weak or mixed curves, or effect the other way; inactive = flat fitted curve, though single readings scatter.
Potency is read from the fitted curve at half-maximal effect.

Experiment: Nuclear factor erythroid 2-related factor 2/antioxidant responsive element (Nrf2/ARE) small molecule agonists: qHTS cell viability counter screen in human keratinocytes (AID 1919968); also: nearly all actives have a fitted effect of over 55% in size
Details: KeratinoSens HaCaT ARE cells viability, CellTiter-Fluor, 24 h; series mostly up to 92.4 µM
Outline: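 HaCaT ARE reporter line, 1,500 cells/well; 5 h settle, 37 C/5% CO2; cpd in DMSO pinned; 23 h exposure; CellTiter-Fluor, 1 h; fluorescence.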
With CC[N+](C)(CC)CCOC(=O)C1c2ccccc2Oc2ccccc21 the Potency was “inactive”.
For C/C=C1/C(=O)C[C@H]2[C@@H]3CCC4=CC(=O)CC[C@]4(C)[C@H]3CC[C@]12C, the Potency was “inactive”.
In the case of O=C(NN1CCCC1)NS(=O)(=O)c1ccc(Cl)cc1, the Potency is reported as “inactive”.
In the case of CCCNCCC, the Potency is reported as “inactive”.
In the case of O=C1CC[C@@H](C(=O)O)N1, the Potency is reported as “inactive”.
With C1C2OC2C2C1C1CC2C2OC12 (centres undefined) the Potency was “inactive”.
With Cc1ccc(C#N)cc1 the Potency was “inactive”.
For CC[C@@]1(c2ccccc2)NC(=O)N(C)C1=O, the Potency was “inactive”.
With CC[C@H]1O[C@]2(CC[C@@H]1C)C[C@@H]1C[C@@H](C/C=C(\C)C[C@@H](C)/C=C/C=C3\CO[C@@H]4[C@H](O)C(C)=C[C@@H](C(=O)O1)[C@]34O)O2 the Potency was 15.2 µM (active).
In the case of O=CNc1ccccc1, the Potency is reported as “inactive”.
For FC(F)(Cl)C(F)(Cl)Cl, the Potency was “inactive”.
With CCN(C(=O)N(CC)c1ccccc1)c1ccccc1 the Potency was “inactive”.
For CCCCCC/C=C/C=O, the Potency was “inactive”.
With CCCCCCCCCCO[C@@H]1O[C@H](CO)[C@@H](O)[C@H](O)[C@H]1O the Potency was “inactive”.
For CC(C)COC(=O)CCCCC(=O)OCC(C)C, the Potency was “inactive”.
With CCOc1ccc(NC(=O)CC(C)=O)cc1 the Potency was “inactive”.
For CCOC(=O)CC(=O)c1ccccc1, the Potency was “inactive”.
In the case of NCCCC(N)(C(=O)O)C(F)F (centres undefined), the Potency is reported as “inactive”.
For Cc1ccccc1Br, the Potency was “inactive”.
With CCCCCCCCS(=O)(=O)O the Potency was “inactive”.
For CCOC(=O)[C@@](C)(N)Cc1ccc(O)c(O)c1, the Potency was “inactive”.
In the case of CC1(C)SC(C)(C)SC(C)(C)S1, the Potency is reported as “inactive”.
For NCCCCCCNCCCCCCN, the Potency was “inactive”.
In the case of CCN(CC)CCNC(C(=O)OCCC(C)C)c1ccccc1 (centres undefined), the Potency is reported as “inactive”.
